The chains are these.
B1: chr18:35263486:35263657:-|CDS|ENSG00000186814|control|control|control (ssRNA)
RNA: GGGAGUUCUACAGUCCGACGAUCGGAAAUGACAUCCACAGGAGCACUGAAGUCUCUGUCUCUGAAUAGCCCGGUGCAGCCCUUAGAGAACCAGUGCAAGACUGAGACUCAGGAGUCCCAGGCUUUCCAGGAGAGAGGUGAGAACAACAGAGGAUUGAGCAUCA
B2: chr13:79312715:79312816:-|3pUTR|ENSG00000139746|unk|total|mutant (ssRNA)
RNA: GGGAGUUCUACAGUCCGACGAUCCCUUGUGAUUUAUUAUAAUGCCGCAGCAUACUUAUAAAAGUGGUCUGUGCUGAGUCAGACCGAGAGCCCAGCCCAUCCGAAACACAUCAUAAUUUAAGAAUAUGAUGCAGAAUGCCCUUACAACAGAGGAUUGAGCAUCA
B3: chr17:5489330:5489445:+|CDS|ENSG00000167842|unk|FALSE|unique (ssRNA)
RNA: GGGAGUUCUACAGUCCGACGAUCACGUUGACUUUCUUUGAUGAGCUUCAUAAUGUUGGCAGAGAUCAUGGGACUAGUGAUUUUAGGGAGAGUUUAGUAUCCCUGGUUCAGAACUCCAGAAAACUACAGAACAUUAGAGACAAUCAACAGAGGAUUGAGCAUCA
B4: chr4:138169334:138169435:-|3pUTR|ENSG00000151012|msi1|total|mutant (ssRNA)
RNA: GGGAGUUCUACAGUCCGACGAUCCCAUUUCACGCAGAAAAAAAGUCAGCCAGUAAUUAAGAAAAAAAGUGAUGGAGAUUAAGCCGUAUUUUGGCUUAUUUUCCGGACUCAUCAUGAGAAGACACAGUUCCUUUAAUCAGGAAACAACAGAGGAUUGAGCAUCA
B5: chr4:138169334:138169435:-|3pUTR|ENSG00000151012|msi1|FALSE|unique (ssRNA)
RNA: B4 RNA with C83U, C84A, C102U, C103A
B6: chr13:79312715:79312816:-|3pUTR|ENSG00000139746|unk|FALSE|unique (ssRNA)
RNA: B2 RNA with C44U, C45A, C83U, C84A, C100U, C101A
B7: chrX:155122998:155123099:+|3pUTR|ENSG00000185515|unk|FALSE|unique (ssRNA)
RNA: GGGAGUUCUACAGUCCGACGAUCCUACAUACACACAAAUGAAUGCAUGUAAAAUCUGGUGAUACUGAAUAAAGUCUGUGGUCUAGAUAGCAGUAUAAUAUUAUUGUCAAUGUCUUGGAUGUGAAGUUGUGCUAUAGUUACAAACAACAGAGGAUUGAGCAUCA
B8: chr5:97028609:97028710:+|3pUTR|ENSG00000113441|msi1|total|mutant (ssRNA)
RNA: GGGAGUUCUACAGUCCGACGAUCUUGCAAAAGCCAAGGUAAAGCCAGGAUCGCUGCCAAGUUGUUUGCACUCUUUGGAGUUCCCGUCCGCUCAGGGCCUGACUGUAUUUUUCAUCCAUCUUUUCUGAAGUGUCUUUGGGCAGUCAACAGAGGAUUGAGCAUCA
B9: chr15:34983303:34983404:-|CDS|ENSG00000198146|msi1|FALSE|unique (ssRNA)
RNA: GGGAGUUCUACAGUCCGACGAUCGCUGAAAACAAUUUAAAAAUGCUAAAGAUUCAACAGUGUGUGGUAGCCAACAAACUACCUAGAAACAGGCCAUAUGUUUGCAAUAUUUGUUUUAAGCACUUUGAAACACCAUCAAAAUUACAACAGAGGAUUGAGCAUCA
B10: ENSG00000160710:stop:overlap|stop_codon|ENSG00000160710|stop_codon|NA|stop_codon (ssRNA)
RNA: GGGAGUUCUACAGUCCGACGAUCGCUAUGGGAACUGGAUUAGCAAACCCCAGGAGGAAAAGAACUUUUAUCUCUGCCCAGUAUAGUAUGCUCCAGUGACAGAUGGAUUAGGGUGUGUCAUACUAGGGUGUGAGAGAGGUAGGUCAACAGAGGAUUGAGCAUCA
B11: chr5:128187618:128187661:+|3pUTR|ENSG00000064651|msi1_unk|FALSE|overlapping (ssRNA)
RNA: GGGAGUUCUACAGUCCGACGAUCUCCUUUAUAAGUCAUUAAAAUAAUGUUUCAUCAAAUGGUUAAAUGGACCACUGGUUUCUUAGAGAAAUGUUUUUAGGCUUAAUUCAUUCAAUUGUCAAGUACACUUAGUCUUAAUACACUCAACAGAGGAUUGAGCAUCA
B12: chr6:149410404:149410522:+|3pUTR|ENSG00000055208|unk|total|mutant (ssRNA)
RNA: GGGAGUUCUACAGUCCGACGAUCUUAUAUUUCUAUAUGUACCGUGUAACCGCCUUUUGUUAACUAAUUUUCUUUUUUCCUUUCCGUAAUUAAGCACGAUCAUGUCCCUUUUUAAGCCUUACCUGAGAGGAACAAUGCCUUAAACAACAGAGGAUUGAGCAUCA
B13: ENSG00000198589:be:win_9151|3pUTR|ENSG00000198589|bound_else_gene|NA|bound_elsewhere_windowed (ssRNA)
RNA: GGGAGUUCUACAGUCCGACGAUCAUUGUGUGGUUAGCACAAGGAAUCUAAUUUAUAGCAAGUGUGAAAUAGUUACCAUUUUUUCCUGAUCUGUCAUCUUCAUAGCACAACAAAACGAAAUGAUGGAAAUGCUCUUGAGCUCACCAACAGAGGAUUGAGCAUCA
B14: chr3:112140897:112141281:-|three_prime_utr|ENSG00000172139|control|control|control (ssRNA)
RNA: GGGAGUUCUACAGUCCGACGAUCACUUUUUGCAAAAUUUCCUUGAUUUAAAAUAUUUGUUAUUUUAAAUAUACAAAACAUUUUAGAAAAUCUUAGAGUAAAUUUUAGUCUUAAAGCCAGAAAAUAAGUUUAUAGCCAUCUAGACAACAGAGGAUUGAGCAUCA
B15: ENSG00000198589:be:win_9101|3pUTR|ENSG00000198589|bound_else_gene|NA|bound_elsewhere_windowed (ssRNA)
RNA: GGGAGUUCUACAGUCCGACGAUCUUCAAGCAUGUUUUAGACCUAGAAAAGUAUGGUUUGGGGGAGGCUAUUUUAUUGUGUGGUUAGCACAAGGAAUCUAAUUUAUAGCAAGUGUGAAAUAGUUACCAUUUUUUCCUGAUCUGUCAACAGAGGAUUGAGCAUCA
B16: ENSG00000198589:be:win_9201|3pUTR|ENSG00000198589|bound_else_gene|NA|bound_elsewhere_windowed (ssRNA)
RNA: GGGAGUUCUACAGUCCGACGAUCACCAUUUUUUCCUGAUCUGUCAUCUUCAUAGCACAACAAAACGAAAUGAUGGAAAUGCUCUUGAGCUCACAACAUUUGUUUUUCUUUUAAAGUAAAUGCAAGUACCAAAGCUCACUACUGCAACAGAGGAUUGAGCAUCA
B17: chr10:52765379:52768136:-|three_prime_utr|ENSG00000165471|control|control|control (ssRNA)
RNA: GGGAGUUCUACAGUCCGACGAUCUUGUUCCUUUUGUGGGCAAUCACUAAAAAUGAUCACUAACAGCACCAACAAAGCAAUAAUAGUAGUAGUAGUAGUUAGCAGCAGCAGUAGUAGUCAUGCUAAUUAUAUAAUAUUUUUAAUCAACAGAGGAUUGAGCAUCA
B18: chr2:15946816:15946917:+|3pUTR|ENSG00000134323|unk|FALSE|unique (ssRNA)
RNA: GGGAGUUCUACAGUCCGACGAUCUAUAUGCCUUUUUCCUAGCCUGUUUCUUCCUGUUAAUGUAUUUGUUCAUGUUUGGUGCAUAGAACUGGGUAAAUGCAAAGUUCUGUGUUUAAUUUCUUCAAAAUGUAUAUAUUUAGUGCUCAACAGAGGAUUGAGCAUCA
B19: chr6:149410404:149410522:+|3pUTR|ENSG00000055208|unk|FALSE|bound_elsewhere (ssRNA)
RNA: B12 RNA with C41U, C42A, C49U, C50A, C83U, C84A
B20: chr12:89590234:89590335:-|3pUTR|ENSG00000070961|msi1|FALSE|bound_elsewhere (ssRNA)
RNA: GGGAGUUCUACAGUCCGACGAUCUUUGCCUACAAUUUACCUUGUUAAAUAUUGUAGAUAAAUUGCUAAUACUAAUAGCCAAAUAGAUAACACUAAUGCUUUGUUUAAAAAAACGAAAAAAACAAAACAAAACAAAAAAACAUGCAACAGAGGAUUGAGCAUCA
B21: chr11:118750849:118750950:-|3pUTR|ENSG00000110367|msi1|total|mutant (ssRNA)
RNA: GGGAGUUCUACAGUCCGACGAUCAUUCCCGAAAGUACUUUGGCCUCGUGCUGCCGAGAGCAGAUUUCUAUGGUACCCUGUGUCCGUAAAGGGGCCCAGAAAUCUGGGAUGUACUGUUUGCUGCCACACUGUCUCAUCCCGUACCAACAGAGGAUUGAGCAUCA
B22: chr10:32033860:32033975:-|CDS|ENSG00000170759|unk|FALSE|unique (ssRNA)
RNA: GGGAGUUCUACAGUCCGACGAUCCACAGUGGAUAAAGAUAUUACUCUUACCAAUGAUAAACCAGCAACCGCAAUUGGAGUUAUAGGAAAUUUUACUGAUGCUGAAAGAAGAAAGUGUGAAGAAGAAAUUGCUAAAUUAUACAACAACAGAGGAUUGAGCAUCA

Where a chain is given by its changes, count along the chain named. Over roughly 5,800 sequences, “enrichment r” has its median near 0.54; the highest 2% begin near 16. The entries come from a sample that favours the highest values as a whole.

In this test the target is MSI1 full-length (mouse, UniProt Q61474 1-362). The experiment in a line: nsRBNS (natural sequence RNA bind-n-seq); RBNS binding buffer (assumed for nsRBNS): 25 mM Tris pH 7.5, 150 mM KCl, 3 mM MgCl2, 0.01% Triton X-100, 500 ug/ml BSA, 20 U/ml SUPERase-In, 4 C; UNK is unkempt and MSI1 is Musashi-1; names of the RNAs are library labels; protein concentration not given here; high values mean tight binding.
Sequence of MSI1 full-length (Q61474 whole entry): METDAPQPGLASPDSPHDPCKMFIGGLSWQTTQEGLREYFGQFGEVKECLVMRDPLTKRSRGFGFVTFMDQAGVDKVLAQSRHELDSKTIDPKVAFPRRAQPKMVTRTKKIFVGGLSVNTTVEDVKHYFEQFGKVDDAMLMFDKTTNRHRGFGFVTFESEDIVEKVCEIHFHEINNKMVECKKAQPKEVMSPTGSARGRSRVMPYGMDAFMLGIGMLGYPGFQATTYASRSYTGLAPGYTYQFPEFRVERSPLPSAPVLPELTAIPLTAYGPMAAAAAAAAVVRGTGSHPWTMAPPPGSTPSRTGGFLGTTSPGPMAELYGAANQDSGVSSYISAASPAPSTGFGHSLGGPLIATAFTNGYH
Turning to B1, the binding signal came to 0.496 enrichment R. Molecule B2 displayed a binding signal of 1.96 enrichment R.

With B3, the binding signal amounted to 1.88 enrichment R.

B4 yielded a binding signal of 0.883 enrichment R.

In turn, B5 yielded a binding signal of 19.3 enrichment R. B6: the binding signal stood at 17.8 enrichment R.

On to B7, for which the binding signal came to 2.09 enrichment R. The result for B8 reads 0.321 enrichment R. B9 gave a binding signal of 0.421 enrichment R. The result for B10 reads 1.25 enrichment R.

B11 displayed a binding signal of 15.5 enrichment R. In turn, B12 displayed a binding signal of 11.2 enrichment R. Take B13: the binding signal turned out to be 33.5 enrichment R.

For the molecule B14, the binding signal was 14.9 enrichment R. Consider B15, for which the binding signal stood at 7.83 enrichment R. With B16 the figure was 0.392 enrichment R; with B17, 83.7 enrichment R; with B18, 6.12 enrichment R.

The molecule B19 came in with a binding signal of 30.1 enrichment R. As to B20, the binding signal worked out at 1.67 enrichment R. The molecule B21 came in with a binding signal of 0.539 enrichment R. B22 came in with a binding signal of 1.59 enrichment R.

Source of the values: article PMC12136788.
